Bioassay records: PubChem BioAssay, National Center for Advancing Translational Sciences (NCATS)
HT1080 IDH1KD tx = kills HT-1080 cells with IDH1 knockdown | HT-1080 IDH1 knockdown viability, ATP luminescence, 48 h | Potency, µM (series often up to 46.1 µM), without a hit: at the highest dose activity, negative = toxicity, usual class: cytotoxic | 360,000 compounds, 2% hits;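 further: potency means the concentration at half of the fitted maximal effect; 0% = DMSO wells and -100% = cell-free medium wells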
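Viability of IDH1-knockdown HT-1080 fibrosarcoma cells was assessed by CellTiter-Glo after 48 h at 37 °C with titrated compound; concentration-effect curves were classified by fit quality and response size.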
DT40 TDP1 CPT = growth inhibition of DT40 Tdp1-/-;hTDP1 cells with camptothecin (screen for TDP1 inhibitors); Potency, µM (series often up to 46.2 µM), for inactives: at the top dose activity change, negative = growth inhibition, most hits filed as inhibitors; chicken DT40 Tdp1-/-;hTDP1 cells + 20 nM CPT, ATP luminescence, 48 h; 420,000 compounds, 12% hits; AID 686979; further: potency means the concentration at half of the fitted maximal effect; nearly all actives have a fitted effect of over 55% in size
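Chicken DT40 Tdp1-/- cells complemented with human TDP1, 400 cells/well, exposed to compounds plus 20 nM camptothecin for at least 48 h at 37 C; viability read as ATP content by CellTiter-Glo luminescence.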
HT1080NT lethal = kills 2HG-producing HT-1080-NT fibrosarcoma cells; 360,000 compounds, 1.6% hits; HT-1080-NT fibrosarcoma viability, CellTiter-Glo ATP luminescence, 48 h; Potency, µM (doses to about 46.1 µM), for inactives: at the highest dose activity, negative = less viability, hits mostly cytotoxic;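 further: NT is the 2HG producing partner of a matched IDH1 knockdown line; potency means the concentration at half of the fitted maximal effect; 0% = DMSO-treated cells and -100% = media-only wells without cells; nearly all actives have a fitted effect of over 55% in size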
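HT-1080-NT fibrosarcoma cells (2HG-overproducing), 750 cells/well in RPMI with 5% FBS, dosed after 2 h and incubated 48 h at 37C. CellTiter-Glo luminescence normalized to DMSO and no-cell wells; concentration-response curves fitted and classed.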
uPA surface inh = inhibitors of cell surface uPA generation; Potency, µM (series often up to 38.3 µM), for inactives: at the top dose activity change, negative = inhibition, hits mostly inhibitors; 330,000 compounds, 0.31% hits; cell surface uPA generation assay, qHTS; AID 540303; active means well fitted inhibition curve with a large enough effect; inconclusive means small, poorly fitted or top-dose-only effect; inactive means no such curve, though single readings can be large or run the other way; tested in mouse RAW 264.7 cells; further: potency means the concentration at half of the fitted maximal effect; nearly all actives have a fitted effect of over 55% in size
IL1B secr inh = inflammasome signaling inhibition, IL-1 beta readout. AID 743279. THP-1 LPS/ATP IL-1B secretion, AlphaLISA, 16 h; hits give low values. 360,000 compounds, 4.7% hits. activity change, % at 57.5 µM; in the data active means activity change below about -50%; inconclusive means mostly about -30% to -49%
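THP-1 cells pretreated 1 hr with compounds (up to 57.5 uM final), then stimulated with LPS (250 ng/mL final) plus ATP (1.25 mM final); secreted IL-1B measured by AlphaLISA after 16 hr, decreased signal indicating inhibition.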
TDP1 cell noCPT = qHTS for Inhibitors of human tyrosyl-DNA phosphodiesterase 1 (TDP1): qHTS in cells in absence of CPT. DT40 Tdp1-/- hTDP1 cells, no CPT, ATP luminescence, 48 h. Potency, µM (titrated, usually from 46.2 µM), for inactives: at the top dose activity change, negative = growth inhibition, hits mostly inhibitors. 420,000 compounds, 15% hits; further: potency means the concentration at half of the fitted maximal effect; nearly all actives have a fitted effect of over 55% in size
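No-CPT arm: Tdp1-/-;hTDP1 DT40 cells (400/well) plus compounds, incubated ≥48 hr at 37 °C. Readout CellTiter-Glo luminescence.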
* marks the source's active call; other numbers are inactive results; ? = inconclusive; · = not tested or not shown. In the library only some 19% were active in any assay of this set; here they are far more common. Unless noted, the call rests on the fitted dose curve; in most records, active means well fitted curve in the direction sought with a large enough effect; inconclusive means small, poorly fitted or top-dose-only effect, or another doubt; inactive means no such curve, though single readings can be large; an effect the other way counts as inactive or inconclusive. Unless noted, on the % scale 0 is the no-effect control and ±100 the full control effect.

SMILES | HT1080 IDH1KD tx | DT40 TDP1 CPT | HT1080NT lethal | uPA surface inh | IL1B secr inh | TDP1 cell noCPT
Cc1ccccc1NC(=O)CSc1nc2cc3c(cc2cc1C)CCC3 | ? | 4.6µM* | ? | ? | 41 | 3.7µM*
CCCS(=O)(=O)NC(=O)C1(C)CCN(C(=O)c2ccccc2C(F)(F)F)C1 (stereo not given) | 8% | 8% | 15% | · | 18 | 11%
COc1cccc(CN(C(=O)/C=C/c2ccc(Cl)cc2)C2CCS(=O)(=O)C2)c1 (stereo not given) | -17% | ? | -1% | 1% | -58* | ?
CC(CC(=O)N1CCc2ccccc21)S(=O)(=O)c1ccc2c(c1)NC(=O)CO2 (stereo not given) | 15% | -21% | 0% | 4% | 33 | -12%
CC(=O)Oc1ccccc1Cn1c(C)c(C(=O)NCCC#N)sc1=O | 7% | -17% | 19% | · | 27 | -11%
CO/N=C(\C(=O)N[C@@H]1C(=O)N2C(C(=O)O)=C(CSC(=O)c3ccco3)CS[C@H]12)c1csc(N)n1 | · | 20% | · | · | · | -12%
CN1CCN(S(=O)(=O)c2cccc(C(=O)Nc3nc(-c4ccccc4)cs3)c2)CC1 | 0% | ? | -5% | -9% | 36 | ?
CC(=O)c1ccc(OC2(C)CCN(Cc3csc4ccccc34)C2)cc1 (stereo not given) | -15% | ? | -17% | · | -1 | ?
COc1ccc(-c2c(C)c3ccc(O)c(CN4CCCCC4)c3oc2=O)cc1OC | · | -5% | · | · | · | -18%
COc1ccc2[nH]c(=O)c(-c3noc(-c4ccccc4)n3)cc2c1 | -25% | 21µM* | -11% | -1% | -16 | 18µM*
CC(=O)Nc1ccc(N(C(=O)c2ccco2)C(C(=O)NC2CCCCC2)c2ccccc2)cc1 (stereo not given) | -3% | -14% | -4% | 12% | -53* | ?
COc1cc(C(=O)N/N=C(\C)c2ccc3c(c2)OCO3)cc(OC)c1OC | 3.7µM* | 1.6µM* | 2.1µM* | -12% | 83 | 1.6µM*
COCCN=C1N[C@@H](c2cccc(C(F)(F)F)c2)C(C(=O)OC)=C(C)N1Cc1ccccc1 | -6% | 13µM* | ? | -12% | -56* | 10µM*
COc1ccc(C(=O)N2C=Cc3ccccc3C2C#N)cc1 (stereo not given) | -2% | 0% | 3% | · | 9 | -24%
CCOC(=O)N1CCN(C(=O)c2ccc(NS(=O)(=O)c3ccc(C)cc3)cc2)CC1 | -1% | 18µM* | -6% | -9% | 0 | 13µM*
CCOC(=O)Cc1csc(NC(=O)/C=C/c2ccc(Cl)cc2)n1 | -19% | 18µM* | -20% | ? | 0 | ?
CCc1nnc(NS(=O)(=O)c2ccc(NC(=O)c3ccc(C#N)cc3)cc2)s1 | 2% | 15% | 2% | 3% | 10 | -30%
COc1ccccc1N1CCN(C(C)C(=O)N2CC(C)OC(C)C2)CC1 (stereo not given) | -2% | 2% | 18% | -2% | 26 | 3%
COc1cc(C(=O)Nn2c(C)nc3ccccc3c2=O)cc(OC)c1OC | 23% | -3% | 4% | -5% | 18 | -29%
O=C(CN(Cc1ccc(Cl)cc1)C(=O)CNS(=O)(=O)c1ccc(F)cc1)NCC1CCCO1 (stereo not given) | 3% | -23% | 0% | 1% | -16 | -22%
O=C(c1ccc(COc2c(F)c(F)cc(F)c2F)o1)N1CCN(c2ccccc2)CC1 | -25% | 18µM* | ? | 4% | 7 | 12µM*
Clc1ccc(Oc2nc3c(Cl)cccc3s2)cc1Cl | 5% | -6% | -1% | 5% | 29 | ?
COC(=O)CN1C(=O)N/C(=C/c2ccc(C)o2)C1=O | 5% | -26% | 12% | -1% | 18 | 7%
Cc1ccc(C)c(N2CCN(C(=O)CCNC(=O)Cn3ccc4ccccc4c3=O)CC2)c1 | 0% | -17% | 7% | · | -1 | ?
Cc1cc(/C=C2/C(=N)N3C(c4ccccc4)=CSC3=NC2=O)c(C)n1-c1ccccc1 | 4% | 13µM* | 0% | -5% | 26 | 13µM*
SMILES | HT1080 IDH1KD tx | DT40 TDP1 CPT | HT1080NT lethal | uPA surface inh | IL1B secr inh | TDP1 cell noCPT
CC(N)c1csc(Nc2ccc(C(=O)NCCCO)cn2)n1 (stereo not given) | 16% | -14% | ? | · | 30 | -11%
CC(=O)Nc1cc(-c2ccc(N3CCN(C)CC3)cc2)cn2c(-c3cccc(C(C)=O)c3)cnc12 | -29% | ? | -19% | · | -23 | ?
Cc1ccccc1N1CCN(S(=O)(=O)Cc2ccccc2)CC1 | -7% | 9% | 8% | 13% | 2 | 7%
O=c1cc(C(F)(F)F)[nH]c2c(C(F)(F)F)cccc12 | ? | 18µM* | ? | ? | 5 | 16µM*
CC(C)(C)OC(=O)NCCc1nnc(S(=O)(=O)Cc2ccc(Cl)cc2Cl)o1 | 16µM* | 1.6µM* | 18µM* | -12% | -118* | 2.6µM*
CC(=O)Nc1ccc(NC(=O)C2CCCN(c3nnc(-n4cccc4)s3)C2)cc1 (stereo not given) | -8% | -21% | -21% | -3% | 0 | -4%
N#CSC(c1ccccc1)c1nc2ccccc2[nH]c1=O (stereo not given) | ? | 6.5µM* | ? | -5% | 29 | 26µM*
CCOC(=O)c1ccc(CN(Cc2ccc(F)cc2)S(=O)(=O)c2ccc(F)cc2)cc1 | · | -15% | · | · | · | ?
CCCc1c(OCCCOc2ccc(OCC(=O)O)cc2)ccc(CC=O)c1O | · | 8% | · | · | · | -4%
O=[N+]([O-])c1cccc2c(N3CCOCC3)ccnc12 | -14% | ? | ? | ? | 0 | 15µM*
Cc1ccc(N2C(=O)CS/C2=N\C(=S)Nc2ccccc2)cc1 | -8% | ? | -12% | -5% | 17 | 5.8µM*
COC(=O)[C@]1(Cc2ccccc2)N[C@H](CN(C)C(=O)Nc2ccc(C(F)(F)F)cc2)[C@@H]2C(=O)N(C)C(=O)[C@@H]21 | -9% | 12µM* | -3% | 7% | 14 | ?
Cc1ccc(Cl)cc1NS(=O)(=O)c1ccc(N2CCCCS2(=O)=O)cc1 | · | ? | · | · | · | 12µM*
CCN(c1ccccc1)S(=O)(=O)c1ccc(NC(=O)c2cc(=O)c3ccccc3o2)cc1 | · | -6% | · | · | · | -15%
CCN1C(=O)c2ccccc2S(=O)c2ccc(C(=O)N3CCCCCC3)cc21 (stereo not given) | -7% | ? | 20% | ? | -3 | ?
